Reference: PubChem BioAssay
Where “and” joins values, the source holds several entries; their conditions need not be identical. Equal entries are not always repeated. Results filed as inconclusive are left out. Calls of active or inactive are those of the source.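 How the source made its calls, unless noted: active means aptamer binding inhibition above 30%, about 3 SD of noise from non-fluorescent compounds; inactive means inhibition at or below 30%.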

Key:
[1] = yeast TOR pathway RPL19A-GFP modulators, primary screen, cell-based, S. cerevisiae, multiplex flow cytometry (AID 1862; in the data active means percent of DMSO control GFP below about 86%;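 further: lower values mimic rapamycin by blocking the RPL19A rise seen in DMSO cells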); conditions: S. cerevisiae RPL19A-GFP strain, flow cytometry fluorescence, 3 h; at 10 µM; stronger effect = lower value
[2] = modulators of MEP2-GFP levels in yeast, primary screen, S. cerevisiae, multiplex flow cytometry (AID 1867;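 active means GFP response, as percent of the DMSO control, above the screen-wide mean plus 3 SD, about 139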;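 further: median GFP channel fluorescence of barcode-gated MEP2-GFP cells measured by flow cytometry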); conditions: S. cerevisiae MEP2-GFP strain, 3 h, at 10 µM, stronger effect = higher value, 100% means same as DMSO wells
[3] = modulators of CIT2-GFP expression in yeast, primary screen, S. cerevisiae, GFP fusion, multiplex flow cytometry (AID 1870;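 active means percent response above a set limit, the screen-wide mean plus 3 SD, cut at about 130% in these data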;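 further: barcoded CIT2-GFP strain pooled with four other GFP strains with rapamycin as positive control; median GFP fluorescence per well over plate mean of DMSO wells so 100% = DMSO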); conditions: 3 h, at 10 µM, stronger effect = higher value
[4] = modulators of LAP4-GFP expression in yeast, primary screen, S. cerevisiae, multiplex flow cytometry (AID 1873;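 active means GFP signal, as percent of the solvent control, above the screen mean plus 3 SD, about 149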); conditions: 3 h, at 10 µM, stronger effect = higher value
[5] = modulators of AGP1-GFP expression in yeast TOR pathway, primary screen, cell-based, multiplex flow cytometry, S. cerevisiae (AID 1887;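 active means GFP signal above the screen-wide mean plus 3 SD, that is over about 124.5% of the solvent control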;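 further: AGP1-GFP fusion strain of S. cerevisiae within a five-strain barcoded multiplex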); conditions: 3 h, at 10 µM, stronger effect = higher value
[6] = inhibitors of CD8+ T cell-vesicle binding, pilot screen, LFA-1/ICAM-1 modulator project, MLPCN validation set, flow cytometry (AID 2523;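 active means response below a set limit, under 55% cells CD8-positive and vesicle-bound, and CD8 cells' 90th-percentile brightness under 279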;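 on vesicle binding response: mean PE anti-B7-1 fluorescence of CD8+ cells relative to row control; 100% = QL9-loaded vesicles with DMSO vehicle in the same plate row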); conditions: 2C mouse CD8+ T cells, at 7 µM, stronger effect = lower value; double positive events: measured here: CD8+/vesicle+ event percentage
[7] = target: Integrin beta-1 (Homo sapiens) + Integrin alpha-4 (Homo sapiens) (UniProt P13612+P05556); assay: inhibition of HUTS-21 binding to VLA-4, pilot screen, VLA-4 allosteric modulator project, U937 cells, HUTS-21 mAb, flow cytometry, validation set (AID 2674;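 active means inhibition above 50%, about 3 SD of the validation set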;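 further: antibody binding induced by the VLA-4 ligand LDV present at three times its Kd; 0% = LDV ligand with antibody and no compound and 100% = antibody without LDV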); conditions: HUTS-21 LIBS mAb binding, at 6.7 µM, stronger effect = higher value, binding induced by LDV ligand
[8] = superoxide lowering in aged yeast cells, pilot screen, validation compound set (AID 2706;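 active means superoxide response below 65% of plate, a cut near 3 SD across the whole screen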;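 further: yeast exposed to compound for one week at 30 degrees C before staining; 100% = mean of all compound wells on the same plate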); conditions: S. cerevisiae aging, superoxide DHE fluorescence; at 10 µM; stronger effect = lower value
[9] = target: Beta-adrenergic receptor kinase 1 (Homo sapiens) (UniProt P25098); assay: GRK2 binders displacing RNA aptamer, biochemical, validation, human GRK2, bead flow cytometry (AID 488806); conditions: bead-bound GRK2, FAM-aptamer displacement, at 10 µM, stronger effect = higher value
[10] = target: Beta-2 adrenergic receptor (Homo sapiens) (UniProt P07550); assay: beta2AR agonists driving receptor internalization, pilot screen, cell-based, FAP fluorogen, flow cytometry, validation set (AID 504459;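 active means percent response above 42, roughly 3 SD of non-fluorescent test compounds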;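 further: agonist-driven loss of surface beta2AR via internalization measured by FAP dye flow cytometry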); conditions: Am2.2-beta2AR cells, FAP surface receptor flow cytometry; at 10 µM; stronger effect = higher value
[11] = target: AP-2 complex subunit beta (Homo sapiens) (UniProt P63010); assay: inhibitors of arrestin peptide binding to AP2, pilot screen, biochemical, validation set, GST-AP2 beads, flow cytometry (AID 504541;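 active means inhibition above 54%, about 3 SD of non-fluorescent compounds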;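 further: AP2 carries R879A mutation and is captured from E. coli lysate; bead-bound FITC arrestin peptide fluorescence measuring arrestin peptide binding to AP2; 0% = DMSO wells and 100% = excess unlabeled arrestin peptide control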); conditions: FITC arrestin peptide, at 10 µM, stronger effect = higher value, AP2 beta2 appendage fragment, R879A mutant
[12] = yeast V-ATPase proton transport modulators, S. cerevisiae, pHLuorin, HTS validation (AID 504600; in the data active means response above about 15%;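 further: plate controls were DMSO for no effect and reference compound for full effect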); conditions: S. cerevisiae pHLuorin cytosolic pH, at 10 µM, stronger effect = higher value
[13] = system: anti-desmoglein-3 scFv antibody binding to human DSG3; assay: inhibitors of anti-DSG3 scFv binding to DSG3, pilot screen, biochemical, validation compound set, bead-based, flow cytometry (AID 588368;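 active means binding below the plate cutoff, the plate median minus 3 SD, with a reading above zero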;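 further: signal is the median channel fluorescence of bead-bound GFP antibody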); conditions: Protein G beads, DSG3-Fc, scFv-GFP binding, at 10 µM, stronger effect = lower value
[14] = inhibitors of fungal efflux pumps CDR1, CDR2, MDR1, pilot screen, validation compound set, multiplex, phenotypic (AID 588506;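 active means efflux inhibition above 0.42, the validation set average plus 4 SD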;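 further: Nile Red retained in cells so higher fluorescence means more efflux inhibition; 0 = negative control wells and 1 = enniatin B 25 µM full block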); conditions: S. cerevisiae pump-expressing triplex, Nile Red efflux flow cytometry; at 10 µM; stronger effect = higher value; the pumps come from Candida albicans
[15] = target: ATP-binding cassette sub-family B member 6 (Homo sapiens) (UniProt Q9NP58); assay: ABCB6 transporter inhibitors, pilot screen, K562-ABCB6 cells, flow cytometry, validation set (AID 588550;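 active means inhibition above the screen-wide mean plus 3 SD, about 51%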;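 further: 0% = DMSO wells and 100% = benzethonium chloride 70 µM positive control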); conditions: K562-ABCB6 porphyrin accumulation, 1 h, at 10 µM, stronger effect = higher value
[16] = promoters of myeloid differentiation in arrested cells, primary screen, cell-based, GFP/MAC1 double positive, flow cytometry, validation set (AID 588685;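 active means differentiation response of at least 50%, scaled between solvent and reference control, from cells with both markers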;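 further: compound exposure lasts four days before antibody staining and flow analysis; 0% = DMSO wells and 100% = 5 µM fulvestrant positive control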); conditions: ER-HoxA9 marrow cells, stronger effect = higher value, normalized: vehicle 0, fulvestrant 100

Chain of AP-2 complex subunit beta (Homo sapiens) (P63010 whole entry, looked up, the tested form may be a part, one chain of several): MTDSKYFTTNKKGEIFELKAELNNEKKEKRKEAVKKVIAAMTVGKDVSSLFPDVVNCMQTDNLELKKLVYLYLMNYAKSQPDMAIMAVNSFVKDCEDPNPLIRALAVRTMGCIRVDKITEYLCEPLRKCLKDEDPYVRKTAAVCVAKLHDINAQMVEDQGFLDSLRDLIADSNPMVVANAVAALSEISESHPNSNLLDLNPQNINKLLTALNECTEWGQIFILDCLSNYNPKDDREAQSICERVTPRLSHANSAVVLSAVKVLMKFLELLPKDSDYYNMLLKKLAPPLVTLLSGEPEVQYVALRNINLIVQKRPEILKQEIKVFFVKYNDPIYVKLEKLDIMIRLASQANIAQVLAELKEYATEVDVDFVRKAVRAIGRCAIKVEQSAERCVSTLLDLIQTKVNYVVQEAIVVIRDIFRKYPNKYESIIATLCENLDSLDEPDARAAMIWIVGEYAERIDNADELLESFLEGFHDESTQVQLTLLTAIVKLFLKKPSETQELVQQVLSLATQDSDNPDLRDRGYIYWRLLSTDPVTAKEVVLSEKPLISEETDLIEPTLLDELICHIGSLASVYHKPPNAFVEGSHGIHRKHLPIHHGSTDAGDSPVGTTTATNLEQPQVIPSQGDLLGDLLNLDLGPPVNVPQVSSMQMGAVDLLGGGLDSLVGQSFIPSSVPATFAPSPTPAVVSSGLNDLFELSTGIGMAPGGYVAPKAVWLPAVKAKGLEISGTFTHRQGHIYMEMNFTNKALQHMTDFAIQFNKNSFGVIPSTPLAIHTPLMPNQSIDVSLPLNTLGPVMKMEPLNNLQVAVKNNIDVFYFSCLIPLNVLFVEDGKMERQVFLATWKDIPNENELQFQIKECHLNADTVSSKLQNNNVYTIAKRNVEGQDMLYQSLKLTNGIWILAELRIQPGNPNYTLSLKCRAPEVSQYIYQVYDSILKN
Chain of Beta-2 adrenergic receptor (Homo sapiens) (P07550 whole entry, looked up): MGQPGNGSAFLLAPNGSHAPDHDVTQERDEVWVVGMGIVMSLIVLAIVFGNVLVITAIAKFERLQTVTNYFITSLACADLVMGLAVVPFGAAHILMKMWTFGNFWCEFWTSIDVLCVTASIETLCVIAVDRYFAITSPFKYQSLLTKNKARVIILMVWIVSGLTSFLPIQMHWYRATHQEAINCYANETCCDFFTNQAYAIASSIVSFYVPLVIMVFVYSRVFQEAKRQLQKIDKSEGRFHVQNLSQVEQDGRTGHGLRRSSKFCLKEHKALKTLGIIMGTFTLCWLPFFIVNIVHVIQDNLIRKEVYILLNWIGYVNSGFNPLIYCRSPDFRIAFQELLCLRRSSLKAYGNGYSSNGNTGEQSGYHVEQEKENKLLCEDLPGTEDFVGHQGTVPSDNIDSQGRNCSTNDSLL
Chain of ATP-binding cassette sub-family B member 6 (Homo sapiens) (Q9NP58 whole entry, looked up): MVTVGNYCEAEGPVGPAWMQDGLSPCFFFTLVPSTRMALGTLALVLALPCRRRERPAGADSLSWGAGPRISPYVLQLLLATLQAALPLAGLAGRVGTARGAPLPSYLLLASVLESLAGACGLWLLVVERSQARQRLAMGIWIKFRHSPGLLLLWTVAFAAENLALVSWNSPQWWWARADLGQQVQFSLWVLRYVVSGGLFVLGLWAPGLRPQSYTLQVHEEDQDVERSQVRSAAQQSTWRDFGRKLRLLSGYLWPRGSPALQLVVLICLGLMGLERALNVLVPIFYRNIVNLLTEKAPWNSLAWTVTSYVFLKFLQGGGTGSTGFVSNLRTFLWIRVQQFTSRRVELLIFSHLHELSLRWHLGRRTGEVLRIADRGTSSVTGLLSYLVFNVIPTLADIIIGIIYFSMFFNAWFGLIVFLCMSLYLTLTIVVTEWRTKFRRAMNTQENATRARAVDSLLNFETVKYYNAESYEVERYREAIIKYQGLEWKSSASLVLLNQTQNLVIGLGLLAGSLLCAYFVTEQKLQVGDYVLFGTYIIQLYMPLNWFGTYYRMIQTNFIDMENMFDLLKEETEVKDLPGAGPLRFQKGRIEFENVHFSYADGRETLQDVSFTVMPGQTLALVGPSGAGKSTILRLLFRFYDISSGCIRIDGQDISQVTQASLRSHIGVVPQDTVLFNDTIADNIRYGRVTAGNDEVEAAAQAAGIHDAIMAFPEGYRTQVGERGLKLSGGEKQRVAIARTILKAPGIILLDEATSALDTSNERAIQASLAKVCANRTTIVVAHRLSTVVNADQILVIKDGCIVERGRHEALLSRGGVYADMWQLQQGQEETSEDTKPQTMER
Chain of Beta-adrenergic receptor kinase 1 (Homo sapiens) (P25098 whole entry, looked up): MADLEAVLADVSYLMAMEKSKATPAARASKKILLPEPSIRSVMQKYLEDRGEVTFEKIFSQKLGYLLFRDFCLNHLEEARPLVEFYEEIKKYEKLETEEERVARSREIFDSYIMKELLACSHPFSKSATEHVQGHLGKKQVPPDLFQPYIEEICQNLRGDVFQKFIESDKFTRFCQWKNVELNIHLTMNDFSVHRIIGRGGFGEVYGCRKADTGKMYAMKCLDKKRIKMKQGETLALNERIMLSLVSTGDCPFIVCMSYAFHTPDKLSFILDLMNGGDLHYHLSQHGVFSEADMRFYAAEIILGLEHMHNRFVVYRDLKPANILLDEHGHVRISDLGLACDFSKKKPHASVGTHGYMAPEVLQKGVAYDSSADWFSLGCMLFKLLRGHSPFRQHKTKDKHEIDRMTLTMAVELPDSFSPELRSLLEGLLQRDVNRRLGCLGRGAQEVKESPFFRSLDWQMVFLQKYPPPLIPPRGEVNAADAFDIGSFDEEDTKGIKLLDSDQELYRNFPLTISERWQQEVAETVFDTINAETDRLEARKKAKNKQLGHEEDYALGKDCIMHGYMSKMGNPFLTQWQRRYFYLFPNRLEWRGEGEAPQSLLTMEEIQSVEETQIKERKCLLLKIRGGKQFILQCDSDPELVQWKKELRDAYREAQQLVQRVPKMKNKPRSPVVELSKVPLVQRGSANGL
Chain of Integrin beta-1 (Homo sapiens) + Integrin alpha-4 (Homo sapiens) (P05556 whole entry, looked up): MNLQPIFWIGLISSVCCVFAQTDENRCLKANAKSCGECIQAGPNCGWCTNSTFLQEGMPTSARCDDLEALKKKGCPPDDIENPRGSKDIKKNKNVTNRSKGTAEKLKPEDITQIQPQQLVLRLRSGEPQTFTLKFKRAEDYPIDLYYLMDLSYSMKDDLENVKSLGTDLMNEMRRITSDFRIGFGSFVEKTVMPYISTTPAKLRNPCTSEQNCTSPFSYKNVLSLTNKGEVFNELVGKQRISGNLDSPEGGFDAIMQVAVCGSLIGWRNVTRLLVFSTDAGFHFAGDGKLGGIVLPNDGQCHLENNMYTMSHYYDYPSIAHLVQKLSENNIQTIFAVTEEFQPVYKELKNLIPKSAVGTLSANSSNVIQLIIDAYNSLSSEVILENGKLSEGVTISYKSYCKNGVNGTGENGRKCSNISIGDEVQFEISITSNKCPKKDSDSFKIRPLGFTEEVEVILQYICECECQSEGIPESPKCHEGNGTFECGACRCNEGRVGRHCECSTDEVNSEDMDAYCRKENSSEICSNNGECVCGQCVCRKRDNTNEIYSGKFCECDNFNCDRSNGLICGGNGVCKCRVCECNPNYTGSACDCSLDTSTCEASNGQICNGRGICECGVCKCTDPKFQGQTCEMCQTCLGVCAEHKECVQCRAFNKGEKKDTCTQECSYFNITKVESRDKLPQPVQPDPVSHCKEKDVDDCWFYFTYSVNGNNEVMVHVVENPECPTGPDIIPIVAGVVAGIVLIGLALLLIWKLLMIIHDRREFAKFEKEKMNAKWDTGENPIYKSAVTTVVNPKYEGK
Chain of Integrin beta-1 (Homo sapiens) + Integrin alpha-4 (Homo sapiens) (P13612 whole entry, looked up): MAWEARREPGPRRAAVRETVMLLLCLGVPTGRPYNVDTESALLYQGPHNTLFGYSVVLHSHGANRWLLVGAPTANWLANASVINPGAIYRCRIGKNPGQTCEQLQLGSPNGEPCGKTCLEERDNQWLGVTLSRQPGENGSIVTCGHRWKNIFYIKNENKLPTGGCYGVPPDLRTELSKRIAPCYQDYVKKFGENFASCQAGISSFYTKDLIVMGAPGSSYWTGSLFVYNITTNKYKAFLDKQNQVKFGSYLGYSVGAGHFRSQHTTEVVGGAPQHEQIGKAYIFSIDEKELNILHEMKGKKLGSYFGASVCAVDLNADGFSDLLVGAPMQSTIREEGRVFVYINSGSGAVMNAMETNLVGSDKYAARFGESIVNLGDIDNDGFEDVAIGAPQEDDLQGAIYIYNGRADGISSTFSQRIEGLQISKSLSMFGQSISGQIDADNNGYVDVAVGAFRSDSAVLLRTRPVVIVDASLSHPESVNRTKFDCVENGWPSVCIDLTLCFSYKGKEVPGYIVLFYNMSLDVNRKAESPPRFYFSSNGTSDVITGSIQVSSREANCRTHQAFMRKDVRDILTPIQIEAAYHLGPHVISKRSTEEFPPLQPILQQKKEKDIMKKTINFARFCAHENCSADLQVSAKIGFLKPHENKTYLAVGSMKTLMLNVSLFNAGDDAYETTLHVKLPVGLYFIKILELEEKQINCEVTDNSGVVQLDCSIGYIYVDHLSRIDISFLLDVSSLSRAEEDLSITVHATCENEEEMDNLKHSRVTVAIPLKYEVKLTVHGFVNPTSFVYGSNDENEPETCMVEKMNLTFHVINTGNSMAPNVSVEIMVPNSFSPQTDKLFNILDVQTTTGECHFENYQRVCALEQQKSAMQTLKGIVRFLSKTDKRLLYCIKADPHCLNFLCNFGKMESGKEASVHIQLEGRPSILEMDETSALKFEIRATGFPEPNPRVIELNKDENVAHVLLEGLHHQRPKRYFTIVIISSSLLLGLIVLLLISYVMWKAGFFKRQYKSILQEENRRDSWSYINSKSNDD

CCOC(=O)C1C(=O)OC2(CCOC(C)(C)C2)C1C(=O)OCC (stereo not given)
70.8%: double positive events [6]
inactive: percent of DMSO control GFP [1] 109% | GFP response vs DMSO [2] 108% | percent response of DMSO control [3] 102% | GFP response vs DMSO [4] 125% | GFP response, % of DMSO [5] 108% | vesicle binding response [6] 8780% | inhibition [7] 10.5% | superoxide response (% of plate) [8] 102% | aptamer binding inhibition [9] 5% | response [10] 16.1% | inhibition [11] -2.89% | response [12] -6.07% | binding (% of control) [13] 102% | efflux inhibition (fraction of control) [14] 0.15 | inhibition [15] 6% | differentiation response [16] -4%

COc1ccc2[nH]cc(C3N4CC5(C)CN3CC(C)(C4)C5=O)c2c1 (stereo not given)
59.2%: double positive events [6]
inactive: percent of DMSO control GFP [1] 103% | GFP response vs DMSO [2] 103% | percent response of DMSO control [3] 107% | GFP response vs DMSO [4] 103% | GFP response, % of DMSO [5] 107% | vesicle binding response [6] 138% | inhibition [7] 9.63% | superoxide response (% of plate) [8] 105% | aptamer binding inhibition [9] -2% | response [10] -5.37% | inhibition [11] 10.8% | response [12] 1.5% | binding (% of control) [13] 101% | efflux inhibition (fraction of control) [14] -0.08 | inhibition [15] 2% | differentiation response [16] -11.9%

COCCn1c(SCCOc2ccccc2)nc2ccccc2c1=O
inactive: percent of DMSO control GFP [1] 99.8% | GFP response vs DMSO [2] 108% | percent response of DMSO control [3] 103% | GFP response vs DMSO [4] 103% | GFP response, % of DMSO [5] 96.8% | vesicle binding response [6] 154% | inhibition [7] 6.95% | superoxide response (% of plate) [8] 104% | aptamer binding inhibition [9] 5% | response [10] -6.97% | inhibition [11] -3.51% | response [12] 0.42% | binding (% of control) [13] 103% | efflux inhibition (fraction of control) [14] 0.36 | inhibition [15] 18% | differentiation response [16] 1.28%
54%: double positive events [6]

COc1cc(OC)c2c(C)c(Cl)c(=O)oc2c1
56.7%: double positive events [6]
inactive: percent of DMSO control GFP [1] 102% | GFP response vs DMSO [2] 104% | percent response of DMSO control [3] 105% | GFP response vs DMSO [4] 113% | GFP response, % of DMSO [5] 99.1% | vesicle binding response [6] 92.7% | inhibition [7] 2.66% | superoxide response (% of plate) [8] 90.2% | aptamer binding inhibition [9] -3% | response [10] -6.2% | inhibition [11] -8.58% | response [12] 1.24% | binding (% of control) [13] 100% | efflux inhibition (fraction of control) [14] -0.1 | inhibition [15] -9% | differentiation response [16] 0.24%

O=C1NC(=O)C(c2ccccc2)(c2ccccc2)N1
58.7% and 60.5%: double positive events [6]
inactive: percent of DMSO control GFP [1] 102% | GFP response vs DMSO [2] 107% | percent response of DMSO control [3] 93.9% | GFP response vs DMSO [4] 93.3% | GFP response, % of DMSO [5] 99.6% | vesicle binding response [6] 114% and 142% | inhibition [7] 20.4% and -2.11% | superoxide response (% of plate) [8] 102% and 98.5% | aptamer binding inhibition [9] -2% and 2% | response [10] 5.51% | inhibition [11] 1.12% and -5.85% | response [12] 8.2% and -0.2% | binding (% of control) [13] 97% and 99.3% | efflux inhibition (fraction of control) [14] -0.44 and 0.29 | inhibition [15] 11% and 12% | differentiation response [16] -0.18% and -8.27%
